Source: the supplement of paper PMC9694430

system: LOC_OS01G70970-cb002; test: thermal shift delta Tm vs DMSO control; higher = stronger stabilization (binding); conditions: 12.5 µM; protein concentration 2 µM
Summary of the method: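 Thermal shift values come from differential scanning fluorimetry on purified rice kinase domains made in E. coli, with melting temperatures obtained from Boltzmann fits. Samples of 19.5 μl held 2 μM kinase, 100 mM potassium phosphate pH 7.5, 150 mM NaCl, 10% glycerol, 5 × SYPRO Orange and compound in DMSO, and were heated from 25°C to 95°C at 0.05°C/s. Each shift is a triplicate mean relative to the DMSO-only protein sample.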
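Note: purified Escherichia coli-expressed rice kinase domain construct.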

Compared with COCCNCc1ccc(-c2cc3nccc(Oc4ccc(NC(=O)C5(C(=O)Nc6ccc(F)cc6)CC5)cc4F)c3s2)nc1 [Sitravatinib (MGCD516)], COc1cc2c(Oc3ccc(NC(=O)C4(C(=O)Nc5ccc(F)cc5)CC4)cc3F)ccnc2cc1OCCCN1CCOCC1 is lower in “thermal shift delta Tm” value: 5.29 °C for the first, 2.5 °C for the second.

Going from COCC(=O)NC/C=C/c1ccc2ncnc(Nc3ccc(Oc4ccc(C)nc4)c(C)c3)c2c1 to COc1cc2c(Nc3ccc(NC(=O)c4ccccc4)cc3)ncnc2cc1OCCCN1CCOCC1, the “thermal shift delta Tm” value rises from 0.44 °C to 1.66 °C.

Going from O=C(NOC[C@H](O)CO)c1ccc(F)c(F)c1Nc1ccc(I)cc1F to O=C(NOCCO)c1ccc2cncn2c1Nc1ccc(I)cc1F, the “thermal shift delta Tm” value falls from 0.46 °C to -0.05 °C.

First: Cc1cc(Nc2cc(N3CCN(C)CC3)nc(/C=C/c3ccccc3)n2)n[nH]1
Second: Cc1nc(Nc2ncc(C(=O)Nc3c(C)cccc3Cl)s2)cc(N2CCN(CCO)CC2)n1 [Dasatinib]
The “thermal shift delta Tm” value of the first is higher: 3.04 °C for the first, 0.48 °C for the second.

Going from Nc1nc(N)c2nc(-c3cccc(O)c3)c(-c3cccc(O)c3)nc2n1 to CC(C)(C)c1nc(-c2ccc(NC(=O)Nc3cccc(C(F)(F)F)c3)c3ccccc23)c2c(N)nccn12 [kira6], the “thermal shift delta Tm” value rises from 0.19 °C to 0.75 °C.

First: O=C(c1ccc(Nc2nccc(-c3cc4ccccc4s3)n2)cc1)N1CCC(N2CCCC2)CC1 [IKK-16 (IKK Inhibitor VII)]
Second: O=C(Nc1ccccc1C(=O)NC1CCCCNC1=O)c1cc2ccccc2s1 (configuration not stated)
The “thermal shift delta Tm” value of the first is higher: 2.66 °C for the first, 0.19 °C for the second.

Going from CC(C)CC(=O)Nc1n[nH]c2c1CN(C(=O)C1CCN(C)CC1)C2(C)C to Cc1nc(NC(=O)N2CCC[C@H]2C(N)=O)sc1-c1ccnc(C(C)(C)C(F)(F)F)c1 [Alpelisib (BYL719)], the “thermal shift delta Tm” value rises from 0.19 °C to 0.36 °C.

Going from OCCn1cc(-c2cnc3nnn(Cc4ccc5ncccc5c4)c3n2)cn1 to CNC(=O)c1ccc(-c2cnc3ncc(Cc4ccc5ncccc5c4)n3n2)cc1F, the “thermal shift delta Tm” value falls from 0.28 °C to -0.18 °C.

First: COc1ccc(-c2ccc3ncc4c(c3c2)n(-c2ccc(N3CCNCC3)c(C(F)(F)F)c2)c(=O)n4C)cn1
Second: CN1CCN(c2ccc3nc(-c4c(N)c5c(F)cccc5[nH]c4=O)[nH]c3c2)CC1 [Dovitinib (TKI258) Lactate]
The “thermal shift delta Tm” value of the first is lower: 0.41 °C for the first, 8.33 °C for the second.

Going from FC(F)(F)c1ccc(CNc2ccc(Cc3c[nH]c4ncc(Cl)cc34)cn2)cn1 [Pexidartinib (PLX3397)] to O=C(NCCO)c1cccc(-c2cc(Nc3ccc(OC(F)(F)F)cc3)ncn2)c1, the “thermal shift delta Tm” value falls from 2.89 °C to 0.38 °C.

Going from C[C@@H](Nc1cc(F)cc(F)c1)c1cc(C(=O)N(C)C)cc2c(=O)cc(N3CCOCC3)oc12 to Fc1ccc2[nH]ccc2c1-c1nc(N2CCOCC2)c2sc(CN3CCN(CC4CC4)CC3)cc2n1, the “thermal shift delta Tm” value rises from 0.08 °C to 0.31 °C.

First: C[C@@H]1COCCN1c1cc(=O)n2c(n1)N(Cc1cncc(Cl)c1)[C@H](C(F)(F)F)CC2
Second: CNc1nc(-c2ccc3c(N)n[nH]c3c2)cc(N2C[C@@H](C(=O)NC3CCCCC3)CC[C@H]2C)n1
The “thermal shift delta Tm” value of the first is lower: 0.33 °C for the first, 0.71 °C for the second.

Going from COc1cc(N2CCC(N(C)C)CC2)ccc1Nc1ncc(Cl)c(Nc2ccccc2P(C)(C)=O)n1 to Cc1cc(NC(=O)c2cccc(NC(=O)/C=C/CN(C)C)c2)ccc1Nc1nccc(-c2cccnc2)n1, the “thermal shift delta Tm” value falls from 4.81 °C to 1.62 °C.

Compared with N#C/C(=C(/N)Sc1ccc(N)cc1)c1ccccc1C(F)(F)F, NCC(=O)Nc1ccc(-n2nc(C(F)(F)F)cc2-c2ccc3c(ccc4ccccc43)c2)cc1 is lower in “thermal shift delta Tm” value: 0.23 °C for the first, 0.2 °C for the second.

Going from Cc1c(C(=O)N2CCOc3ccc(-c4ccc(N)nc4)cc3C2)ccc(S(C)(=O)=O)c1F to NC(=O)Nc1cc(-c2cccc(F)c2)sc1C(=O)N[C@H]1CCCNC1, the “thermal shift delta Tm” value rises from 0.48 °C to 1.89 °C.

Going from CCOc1cc2ncc(C#N)c(Nc3ccc(F)c(Cl)c3)c2cc1NC(=O)/C=C/CN(C)C [Pelitinib (EKB-569)] to CCOc1cn(-c2ccc(F)cc2C)nc1C(=O)Nc1ccc(Oc2ccnc3cc(OC)c(OC)cc23)c(F)c1, the “thermal shift delta Tm” value rises from 0.22 °C to 0.98 °C.

First: Oc1ccc(Nc2nc(-c3ccc(Cl)cc3)cs2)cc1
Second: N#Cc1ccc2ncnc(NCCc3ccccc3)c2c1 [Senexin A]
The “thermal shift delta Tm” value of the first is higher: 1.06 °C for the first, 0.3 °C for the second.

Compared with CC(C)c1c2cc(-c3ccnc(NC4CCC(NC5CCOCC5)CC4)n3)ccc2nn1C (configuration not stated), COc1cccc2cc(-c3nc([C@H]4CC[C@H](C(=O)O)CC4)n4ncnc(N)c34)[nH]c12 is higher in “thermal shift delta Tm” value: 0.29 °C for the first, 0.4 °C for the second.

For N#Cc1cnc(Nc2cc(NC[C@H]3CNCCO3)c(C(F)(F)F)cn2)cn1, the “thermal shift delta Tm” value was 1.58 °C.
